The list is not random: actives were taken first. Their share in the collection is about 3.9%.
TPT1 inhibitor: blocks Candida albicans tRNA 2'-phosphotransferase; recombinant caTPT1, FP RNA substrate dephosphorylation; AID 1962; 300,000 compounds, 0.81% hits; inhibition, % at 5 µM;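 active = inhibition above the mean of all tested compounds plus 3 SD, set per screening campaign, cut at about 24% in these data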;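 note: plate controls were DMSO alone for no effect and ferristatin control at 100 nM for full effect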
PHOSPHO1 inh: inhibitors of human PHOSPHO1 phosphatase; recombinant PHOSPHO1, absorbance phosphatase assay; inhibition, % at 13.3 µM; 290,000 compounds, 1.1% hits; AID 1565; in the data active = inhibition above about 60%
Target sequence (Q8TCT1 whole entry, looked up): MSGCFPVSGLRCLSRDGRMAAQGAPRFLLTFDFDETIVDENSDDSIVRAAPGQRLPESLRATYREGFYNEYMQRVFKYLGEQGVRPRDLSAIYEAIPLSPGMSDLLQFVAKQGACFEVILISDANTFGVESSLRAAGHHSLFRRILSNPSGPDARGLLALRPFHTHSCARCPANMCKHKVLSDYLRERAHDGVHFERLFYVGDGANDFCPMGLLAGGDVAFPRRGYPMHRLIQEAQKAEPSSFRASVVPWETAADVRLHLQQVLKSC
WT yeast gro inh: growth inhibition of WT yeast, mitochondrial fusion screen. mitochondrial fusion phenotypic screen, WT strain. inhibition, % at 10 µM. 190,000 compounds, 2.1% hits; in the data active = inhibition above about 58%; tested in S. cerevisiae
Platelet DG rel: platelet dense granule release activity. human platelet-rich plasma, SFLLRN dense granule ATP release, luminescence. inhibition, %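 (compounds screened at 7.5 µM in platelet-rich plasma)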. 300,000 compounds, 0.22% hits. AID 1663;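 active = mean replicate score, as percent of positive control, at or above 50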
SKKanGAS inh: blocks kanamycin growth of S. pyogenes SKKanGAS strain; BacTiter-Glo, 6 h; 300,000 compounds, 1.3% hits; inhibition, % at 7.5 µM;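 active = mean replicate score, as percent of positive control median, at least 50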;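 note: strain carries kanamycin resistance gene driven by streptokinase promoter and grows in 40 µg/ml kanamycin; loss of luminescence reflects streptokinase promoter inhibition or plain growth inhibition; 0% = median of DMSO wells and 100% = positive control at its reference dose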
Rtt109 HAT inh: inhibitors of Candida albicans Rtt109/Vps75 histone acetyltransferase; Q5AAJ8; purified Rtt109/Vps75, ThioGlo CoA-SH fluorescence, 4 h; inhibition, % at 34.9 µM; 330,000 compounds, 0.16% hits;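 active = inhibition of at least 50% in every replicate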
Target sequence (Q5AAJ8 whole entry, looked up): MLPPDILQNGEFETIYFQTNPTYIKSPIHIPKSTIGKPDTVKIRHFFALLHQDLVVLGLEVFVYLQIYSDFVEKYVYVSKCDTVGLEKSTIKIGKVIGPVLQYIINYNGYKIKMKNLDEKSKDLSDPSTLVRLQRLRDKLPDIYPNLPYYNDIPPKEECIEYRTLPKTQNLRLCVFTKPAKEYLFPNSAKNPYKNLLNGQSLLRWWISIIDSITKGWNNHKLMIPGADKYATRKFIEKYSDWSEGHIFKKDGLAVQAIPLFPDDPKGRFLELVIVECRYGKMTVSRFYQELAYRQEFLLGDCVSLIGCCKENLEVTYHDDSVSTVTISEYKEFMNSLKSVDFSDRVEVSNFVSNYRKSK
The depositor's hits bear a star.

Screening Cc1ccc(C2/C(=C(/O)c3ccccc3)C(=O)C(=O)N2CCN2CCOCC2)o1 (stereo not drawn) returned TPT1 inhibitor 4.0, PHOSPHO1 inh 75.5*, WT yeast gro inh 10.1, Platelet DG rel 1.0, SKKanGAS inh 1.8 and Rtt109 HAT inh -18.7.
`Cc1ccc(-c2csc3ncnc(N4CCc5ccccc5C4)c23)cc1` gave TPT1 inhibitor 1.9, PHOSPHO1 inh -1.8, WT yeast gro inh 66.5*, Platelet DG rel -12.3, SKKanGAS inh 23.5 and Rtt109 HAT inh -1.6.
Screening CCc1ccc(-c2cnc3nc[nH]c(=O)c3n2)cc1 returned TPT1 inhibitor -2.7, SKKanGAS inh 12.3 and Rtt109 HAT inh 3.4.
COC(=O)c1ccccc1NC(=O)CNc1cc(Cl)ccc1N1CCOCC1 was read as TPT1 inhibitor 1.8, PHOSPHO1 inh 35.3, WT yeast gro inh 64.2*, Platelet DG rel -10.7, SKKanGAS inh 33.5 and Rtt109 HAT inh -1.0.
O=C(CSc1nnc(C2CC2)n1C1CC1)c1ccc(Br)s1 was read as Rtt109 HAT inh -2.8.
`CCOc1cccc(C2C(C(=O)c3ccc(C)o3)=C(O)C(=O)N2c2nccs2)c1` (stereo not drawn) gave TPT1 inhibitor -97.7, PHOSPHO1 inh 71.1*, WT yeast gro inh -10.6, Platelet DG rel -5.1, SKKanGAS inh 25.0 and Rtt109 HAT inh 8.8.
Screening CCOC(=O)c1c(NC(=O)Nc2ccc(F)cc2)sc2c1CCN(C)C2 returned TPT1 inhibitor 1.3, PHOSPHO1 inh 24.4, Platelet DG rel 5.8, SKKanGAS inh 2.9 and Rtt109 HAT inh -3.8.
`CN(C(=O)COC(=O)c1cccc(S(=O)(=O)N2CCOCC2)c1)C1CCS(=O)(=O)C1` (stereo not drawn) gave TPT1 inhibitor -1.5, Platelet DG rel 4.9, SKKanGAS inh -4.1 and Rtt109 HAT inh -8.4.
CC(C)=CCC/C(C)=C/COc1ccc2ccc(=O)oc2c1 was read as TPT1 inhibitor -5.3, PHOSPHO1 inh 31.7, WT yeast gro inh 60.7*, Platelet DG rel 6.5, SKKanGAS inh 16.8 and Rtt109 HAT inh -10.3.
Screening Cc1cc(C)c(OCC(=O)OCC(=O)NNC(=O)c2ccccc2F)c(C)c1 returned Rtt109 HAT inh -19.9.
`COc1cccc(OC)c1OCCCCN1CCCC1` gave TPT1 inhibitor 1.8, PHOSPHO1 inh 36.9, WT yeast gro inh 66.3*, Platelet DG rel 18.9, SKKanGAS inh 12.4 and Rtt109 HAT inh -2.0.
For Cc1ccccc1NNC(=O)C(=O)NNc1ccccc1C the results were TPT1 inhibitor -2.8, PHOSPHO1 inh 67.6*, Platelet DG rel 4.4, SKKanGAS inh 8.6 and Rtt109 HAT inh -17.2.
Screening CN=C1S/C(=C\c2ccc(O)c(OC)c2)C(=O)N1C returned TPT1 inhibitor 2.2, Platelet DG rel 15.9 and SKKanGAS inh 8.6.
`Cc1ccccc1COC(=O)c1nn(-c2ccccc2)nc1N` gave TPT1 inhibitor 0.0, PHOSPHO1 inh -4.6, WT yeast gro inh 61.6*, Platelet DG rel -8.4, SKKanGAS inh 24.3 and Rtt109 HAT inh -0.4.
CCC(C)Nc1nc(N)c([N+](=O)[O-])c(Nc2cc(OC)ccc2OC)n1 (stereo not drawn) was read as TPT1 inhibitor -3.5, PHOSPHO1 inh 32.7, Platelet DG rel -4.2, SKKanGAS inh 68.7* and Rtt109 HAT inh 0.3.
Screening COc1ccc(CCNC(=O)CSc2ccc(-c3ccccc3)nn2)cc1OC returned TPT1 inhibitor 4.1, PHOSPHO1 inh 13.4, WT yeast gro inh -4.8, Platelet DG rel -2.5 and SKKanGAS inh -2.8.
Screening CCOc1ccccc1CN1CCCC(CNC(=O)Cc2ccc(OC)cc2)C1 (stereo not drawn) returned TPT1 inhibitor -2.9, PHOSPHO1 inh 3.1, Platelet DG rel 8.9, SKKanGAS inh 0.2 and Rtt109 HAT inh 32.3.
Screening O=C(CCC(=O)Nc1ccccc1Cl)NNC(=O)NC1CCCCC1 returned TPT1 inhibitor -0.1, PHOSPHO1 inh -0.6, Platelet DG rel 0.4, SKKanGAS inh -3.5 and Rtt109 HAT inh 26.8.
`CCOCCCNC(=O)NC12CC3CC(CC(C3)C1)C2` gave TPT1 inhibitor -2.2, PHOSPHO1 inh -0.2, WT yeast gro inh 58.1*, Platelet DG rel -8.2, SKKanGAS inh -6.5 and Rtt109 HAT inh -2.7.
For CN(C)C(CNC(=O)c1cccc(S(=O)(=O)NCc2ccccc2)c1)c1ccccc1 (stereo not drawn) the results were Rtt109 HAT inh -4.2.
Screening O=C(CCCCCNC(=O)c1ccccc1)N=Nc1c(O)[nH]c2c(Br)cc(Br)cc12 returned TPT1 inhibitor -0.4, PHOSPHO1 inh 3.4, WT yeast gro inh 19.0, Platelet DG rel 3.9 and SKKanGAS inh 59.4*.
Screening O=C(CCN1CCc2ccccc2CC1)c1ccc2c(c1)OCCO2 returned TPT1 inhibitor 0.6, PHOSPHO1 inh -11.5, WT yeast gro inh -3.9, Platelet DG rel 4.2, SKKanGAS inh 1.1 and Rtt109 HAT inh 176.8*.
Screening Cc1c(Cc2ccccc2)c(=O)oc2cc(OCc3ccc(C(=O)O)cc3)ccc12 returned TPT1 inhibitor -1.1, PHOSPHO1 inh 30.5, WT yeast gro inh -4.1, Platelet DG rel -3.6, SKKanGAS inh 54.4* and Rtt109 HAT inh -0.3.
`Cc1ccc(-c2n[nH]c(=S)n2/N=C/c2cccn2C)cc1` gave TPT1 inhibitor -4.1, PHOSPHO1 inh 27.4, WT yeast gro inh 5.0, Platelet DG rel -6.5, SKKanGAS inh -8.6 and Rtt109 HAT inh 16.5.
Screening O=C1CCC([N+](=O)[O-])C(c2ccccc2F)N1 (stereo not drawn) returned TPT1 inhibitor -2.5, PHOSPHO1 inh 35.1, SKKanGAS inh -0.3 and Rtt109 HAT inh 5.5.
CC1(C(=O)N(Cc2ccccc2)Cc2ccccc2)CC1(Br)Br (stereo not drawn) was read as TPT1 inhibitor -3.5, PHOSPHO1 inh 1.8, WT yeast gro inh 83.5*, Platelet DG rel -6.7, SKKanGAS inh 11.1 and Rtt109 HAT inh 0.0.
CC(C)n1nc(C(=O)Nc2nnc(SCc3c(Cl)cccc3Cl)s2)c2ccccc2c1=O was read as TPT1 inhibitor -1.5, PHOSPHO1 inh 19.1, WT yeast gro inh 4.9, Platelet DG rel -0.2, SKKanGAS inh 63.7* and Rtt109 HAT inh -4.4.
For O=C(COc1ccccc1)OCC(=O)c1ccc(S(=O)(=O)N2CCCCC2)cc1 the results were Rtt109 HAT inh -6.0.
Screening O=C(NNC(=O)c1cccs1)c1cccc(F)c1 returned TPT1 inhibitor -0.4, PHOSPHO1 inh 28.0, Platelet DG rel -5.3, SKKanGAS inh -5.5 and Rtt109 HAT inh -5.2.
Screening N#CCCN1CCN(C(=S)c2ccc(-c3cc(Cl)ccc3Cl)o2)CC1 returned TPT1 inhibitor -3.9, PHOSPHO1 inh 73.5*, WT yeast gro inh 25.7, Platelet DG rel 0.2, SKKanGAS inh 16.1 and Rtt109 HAT inh 3.5.

Compound activity from PubChem BioAssay.
